A selection: hits, their analogues and other compounds. The true share with any hit is near 2.8%.
pPAFAH inh: inhibitors of human plasma PAF acetylhydrolase (pPAFAH); Q13093; recombinant pPAFAH, FP-rhodamine probe fluorescence polarization; inhibition, % at 3.39 µM; actives 1.5% (n = 330,000); AID 463082;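 active = inhibition above the mean inhibition across the screen plus 3 SD, cut at about 25% in these data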;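 also: inhibitors block binding of the rhodamine activity-based probe so polarization drops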
PAFAH2 FP inh: inhibitors of human PAFAH2. Q99487. recombinant PAFAH2, FP-rhodamine activity probe, fluorescence polarization. inhibition, % at 3.39 µM. actives 0.99% (n = 340,000). AID 492956;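 active = inhibition above the mean over all tested compounds plus 3 SD, cut at about 30% in these data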;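 also: inhibitors block probe labeling of enzyme so polarization drops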
Fam108B counter: counter-screen for RBBP9 inhibitors: inhibitors of mouse Fam108B. recombinant Fam108B, FP-Rh probe fluorescence polarization. inhibition, % at 9.51 µM. actives 0.33% (n = 300,000);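 active = inhibition above the screen mean inhibition plus 3 SD, computed separately per campaign, cut at about 18% in these data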;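 also: inhibitors lower polarization as less probe binds the enzyme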
PME-1 inh: PME-1 (human) inhibition. Q9Y570. recombinant PME-1, FP-Rh probe fluorescence polarization. inhibition, % at 5.9 µM. actives 0.53% (n = 320,000). AID 2130;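 active = inhibition above the campaign mean of all compounds plus 3 SD, cut at about 26% in these data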;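 also: competitive labeling of PME-1 active site by serine hydrolase directed probe; inhibitors block probe labeling so polarization falls and inhibition rises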
Target sequence (Q9Y570 whole entry, looked up): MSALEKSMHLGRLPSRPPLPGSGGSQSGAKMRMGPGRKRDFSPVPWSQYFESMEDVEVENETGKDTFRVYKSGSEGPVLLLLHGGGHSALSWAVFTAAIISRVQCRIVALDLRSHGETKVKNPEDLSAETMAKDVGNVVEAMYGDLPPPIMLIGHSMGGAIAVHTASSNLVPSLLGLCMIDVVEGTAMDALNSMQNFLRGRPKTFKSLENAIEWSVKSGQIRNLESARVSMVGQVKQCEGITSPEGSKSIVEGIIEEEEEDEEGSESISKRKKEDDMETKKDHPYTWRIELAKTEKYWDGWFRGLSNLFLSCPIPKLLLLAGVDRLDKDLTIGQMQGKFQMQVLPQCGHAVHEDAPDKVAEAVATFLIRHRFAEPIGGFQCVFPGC
PAFAH1B2 inh: inhibitors of human PAFAH1B2 | P68402 | recombinant PAFAH1B2, FP-rhodamine activity probe, fluorescence polarization | inhibition, % at 3.39 µM | actives 1.2% (n = 340,000) | AID 492953;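 active = inhibition above the mean of all tested compounds plus 3 SD, cut at about 24% in these data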
Target sequence (P68402 whole entry, looked up): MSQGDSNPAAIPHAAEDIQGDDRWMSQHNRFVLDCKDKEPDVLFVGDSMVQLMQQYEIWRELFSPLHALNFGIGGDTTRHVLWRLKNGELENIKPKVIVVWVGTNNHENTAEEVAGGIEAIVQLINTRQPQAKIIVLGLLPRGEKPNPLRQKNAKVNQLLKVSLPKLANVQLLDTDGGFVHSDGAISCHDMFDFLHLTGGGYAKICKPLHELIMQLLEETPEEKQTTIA
PAFAH1B3 FP inh: PAFAH1B3 (human) inhibition; Q15102; recombinant PAFAH1B3, FP-rhodamine probe, fluorescence polarization; inhibition, % at 3.39 µM; actives 0.28% (n = 340,000); AID 492972;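 active = inhibition above the screen-wide average of all tested compounds plus 3 SD, cut at about 25% in these data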
A number is an active result; . = inactive; / = no result shown; ! = not active in a repeat.

SMILES	pPAFAH inh	PAFAH2 FP inh	Fam108B counter	PME-1 inh	PAFAH1B2 inh	PAFAH1B3 FP inh
Cc1cccc(C2=NN(c3ccc(Br)cc3)[C@@H](C(=O)N3CCOC3=O)[C@@H]2c2ccc(F)cc2)c1	30	.	.	.	.	.
CCN(CC)c1ccc(/C=C2/C(=O)c3ccc(C(=O)O)cc3C2=O)cc1	28.3	.	.	.	.	.
CCOCCCNC(=O)Cc1c(C(=O)O)[nH]c2ccc(Cl)cc12	.	.	.	.	30	.
COc1ccc(S(=O)(=O)N(C)C)cc1NC(=O)CN1C(=O)NC2(CCCC2)C1=O	.	.	.	.	.	.
O=C(c1ccc(=O)[nH]n1)N1CCN(S(=O)(=O)c2cccc(F)c2)CC1	/	34	/	/	.	34
CC(NC(=O)c1ccc(CS(C)(=O)=O)cc1)c1cccc2ccccc12 (stereo not drawn)	.	.	.	.	.	.
COc1ccc(CCN2CC(C(=O)NCCc3ccc(C)cc3)CC2=O)cc1OC (stereo not drawn)	29	.	.	.	.	.
O=C(COC(=O)c1ccc2c(c1)S(=O)(=O)c1ccccc1C2=O)NC1CC1	29.9	.	.	.	.	.
Nc1cc(=O)[nH]c(=O)n1CCCc1ccccc1	.	.	.	.	.	.
CNS(=O)(=O)c1cc(C(=O)OCC(=O)NC2CCCc3ccccc32)ccc1Cl (stereo not drawn)	.	.	.	28	.	.
O=c1oc(-c2ccco2)nc2ccccc12	.	.	.	.	.	.
O=C(COC(=O)/C=C/c1ccc([N+](=O)[O-])cc1)NC(=O)NC1CCCCC1	.	.	/	/	.	.
O=C1CC(=O)N(Cc2cccs2)C(=O)N1	.	.	.	.	.	.
CN1CCN(S(=O)(=O)c2ccc(Cl)cc2)CC1	.	.	.	.	25!	.
CCOC(=O)c1sc(NC(=O)Nc2cccc(Cl)c2)cc1C	.	.	25	.	.	.
COc1ccccc1N1CCN(S(=O)(=O)c2cn(C)nc2C)CC1	.	.	.	.	.	.
CCCC(NC(=O)Cc1c(C)c2c(cc(C)c3c(C)coc32)oc1=O)C(=O)O (stereo not drawn)	.	.	.	.	.	.
COC(=O)CCCC1=CC2=CC(=O)C(C)(OC(=O)c3ccc(Cl)nc3)C(=O)C2=CO1 (stereo not drawn)	36	/	.	.	/	/
COCc1ccc(-c2c(-c3cccc(OC)c3)sc3ccc(OC)cc23)cc1	.	.	/	.	.	.
CC(O)c1nc2ccccc2n1Cc1ccccc1 (stereo not drawn)	.	.	.	.	.	.
FC(F)(F)c1ccc(C2Nc3cccc4cccc(c34)N2)cc1	/	.	/	/	.	.
CC1(C)CC(NC(=O)c2cccc(S(=O)(=O)Nc3cccc(Cl)c3)c2)CC(C)(C)N1	26.8	.	/	.	.	.
O=C(COC(=O)C1CCC1)NCc1ccccc1Cl	.	.	.	.	.	.
CCOC(=O)N1CCN(C(=O)N2CCOCC2)CC1	.	.	.	.	.	.
Cc1ccccc1CNC(=O)C(=O)NCCC1CCCCN1S(=O)(=O)c1ccccc1 (stereo not drawn)	.	.	.	.	.	.
SMILES	pPAFAH inh	PAFAH2 FP inh	Fam108B counter	PME-1 inh	PAFAH1B2 inh	PAFAH1B3 FP inh
CCN(CC)S(=O)(=O)c1cc(C(=O)OCC(=O)NC2CCCc3ccccc32)ccc1C (stereo not drawn)	27	67	.	.	.	.
CN(CC(=O)Nc1ccc(Cl)c(C(F)(F)F)c1)C(=O)CCCNC(=O)c1ccc(Cl)cc1	30.6	.	/	.	52.7	.
COc1cc(S(=O)(=O)Nc2ccc(Br)cc2)ccc1N	25	.	.	.	.	.
Cc1ccc2[nH]c(C(=O)O)c(NC(=O)[C@@H]3C[C@@H]3c3ccccc3)c2c1	.	.	.	.	31	.
COC(=O)c1ccc(COC(=O)c2ccc(CS(=O)(=O)c3ccc(C)cc3)cc2)cc1	.	.	.	.	.	.
COC(=O)C(=C/C=C/N1CCOCC1)C(=O)OC	25	/	.	.	/	/
O=C(c1ccc(Oc2ccccc2)cc1)c1nc2c(n1O)CCCC2	30.7	.	.	.	.	.
COc1cc(OC)c(N(C)S(=O)(=O)c2cccc(C(=O)OCC(=O)c3c[nH]c4ccccc34)c2)cc1Cl	.	.	.	.	.	.
O=C1Nc2ccccc2/C1=N\N=C\C1=C(N2CCOCC2)C(=C\c2ccccc2)/CC1	.	.	.	31	.	.
NC(=O)CSc1ccc(Br)cc1	.	.	.	.	49.6	.
O=C(CCc1ccccc1)NCCc1ccc(F)cc1	.	.	.	.	.	.
COc1cc(C2Nc3cccc4cccc(c34)N2)ccc1OC(C)=O	.	.	22	.	.	38
COc1ccc(CC(=O)OCC(=O)Nc2cccc(Br)c2)cc1	.	.	.	.	.	.
CNC(=S)NNC(=O)CSCc1c(Cl)cccc1Cl	.	/	.	.	/	/
Fc1ccc(-[n+]2nc(Nc3ccccc3)sc2-c2c3ccccc3cc3ccccc23)cc1	26	.	.	.	.	.
N#CCC(=O)Nc1ccc(C(=O)OCC(=O)NNC(=O)c2ccc(Cl)cc2)cc1	.	.	.	.	.	.
CCCCN1C(=O)C2(OCCCO2)c2cccc(C)c21	.	.	.	.	.	.
CN(C)/C=C/C(=O)c1ccc(Cl)cc1	.	.	.	.	.	.
COc1ccc(CCN(C)Cc2c(O)ccc3cc(Br)ccc23)cc1OC	.	.	.	.	36	.
O=C(O)COc1ccccc1/C=N/NC(=O)CSc1nnc(SCc2cccc3ccccc23)s1	.	.	.	.	.	.
COc1cccc(NC(=O)CN(C)C(=O)c2ccc3c(c2)S(=O)(=O)N=C2CCCCCN23)c1	.	.	.	.	.	.
Cc1ccccc1OCC(=O)NNC(=O)Cn1[nH]c(=O)c2ccccc2c1=O	.	.	/	/	.	.
Cc1ccc(S(=O)(=O)c2ccc(Cl)cc2)cc1S(=O)(=O)N1CCN(C)CC1	.	.	.	.	26	.
CCOC(=O)N1CCN(C(=O)c2ccc3c(=O)n(CCC4=CCCCC4)c(=S)[nH]c3c2)CC1	.	.	.	.	25	.
O=C(COC(=O)c1cnccn1)c1ccc(Br)cc1	.	.	.	.	26	.
COc1ccccc1C(C)NC(=O)c1cc(=O)[nH]c2ccccc12 (stereo not drawn)	.	.	.	.	.	.
COc1ccc(OC)c(CCNC(=O)c2ccc(CS(=O)(=O)c3ccc(Br)cc3)o2)c1	.	.	.	.	27	.
N#CCCN(C(=O)COC(=O)Cc1c[nH]c2ccccc12)c1ccccc1	.	.	.	.	.	.
